Screening data deposited in PubChem BioAssay by National Center for Advancing Translational Sciences (NCATS).
FLuc counter: inhibits or activates purified firefly luciferase, miR-21 counter-screen | purified FLuc, Km substrates, luminescence inhibition | Potency, µM (top dose mostly 57.5 µM), hits mostly inhibitors | 360,000 tested, 6.9% active | AID 588342; note: nearly all actives have a fitted effect of over 55% in size
Target sequence (P08659 whole entry, looked up): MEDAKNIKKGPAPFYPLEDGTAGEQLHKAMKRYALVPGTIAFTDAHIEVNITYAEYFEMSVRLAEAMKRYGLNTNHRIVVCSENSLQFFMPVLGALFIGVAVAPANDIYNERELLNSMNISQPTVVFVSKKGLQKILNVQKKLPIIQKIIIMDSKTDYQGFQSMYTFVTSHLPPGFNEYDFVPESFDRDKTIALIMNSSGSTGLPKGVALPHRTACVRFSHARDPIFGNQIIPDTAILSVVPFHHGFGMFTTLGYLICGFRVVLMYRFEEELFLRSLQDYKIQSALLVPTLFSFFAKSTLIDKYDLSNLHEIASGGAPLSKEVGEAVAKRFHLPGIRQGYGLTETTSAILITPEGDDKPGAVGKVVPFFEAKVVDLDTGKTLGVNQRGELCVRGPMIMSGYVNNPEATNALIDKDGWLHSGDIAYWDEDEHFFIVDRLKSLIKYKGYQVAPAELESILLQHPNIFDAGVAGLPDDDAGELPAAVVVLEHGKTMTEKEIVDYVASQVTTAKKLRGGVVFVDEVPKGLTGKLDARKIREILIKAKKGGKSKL
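Biochemical qHTS of compounds, final roughly 60 µM downward over six points, against 10 nM purified firefly luciferase using Km concentrations of substrates (10 uM D-luciferin, 10 uM ATP) in Tris acetate pH 7.5 buffer; luminescence output.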
Luc counter: Kinase-Glo luciferase inhibition (counter-screen). Q27757. Potency, µM (highest dose often 38.3 µM), usual class: inhibitors. Kinase-Glo luciferase, ATP luminescence, 8 min. AID 1379. 200,000 tested, 0.28% active; note: nearly all actives have a fitted effect of over 60% in size
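Light output from Kinase-Glo luciferase with luciferin and 10 uM ATP in 50 mM imidazole pH 7.2, KCl, MgCl2, Tween 20, BSA; compound pin-delivered, 8-min ambient incubation, then luminescence read.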
NPC1 promoter act: activates the NPC1 promoter. Huh7 NPC1 promoter luciferase reporter, 24 h. Potency, µM (series often up to 9.22 µM), most hits filed as activators. 320,000 tested, 2.4% active; note: nearly all actives have a fitted effect of over 60% in size
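Quantitative HTS used a cell-based reporter: Huh7 cells stably bearing the NPC1 promoter upstream of luciferase were treated with compounds for 24 h, and promoter activation was read as luminescence.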
Rab9 promoter act: Rab9 promoter activation; Huh7 Rab9 promoter-luciferase reporter, luminescence, 24 h; 320,000 tested, 2.8% active; Potency, µM (highest dose often 9.22 µM), hits mostly activators; AID 485297; note: nearly all actives have a fitted effect of over 60% in size
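Huh7 cells stably carrying a Rab9 promoter-luciferase reporter, 1500 cells per well in OP-MEM I with 10% FBS, treated with compound 24 hours at 37C. Luciferase activity read by luminescence after 10 minutes with Amplite reagent.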
SMN2 splice up: increases expression of the SMN2 splice variant; HEK293 SMN2-luciferase splicing reporter, luminescence, 30-36 h; Potency, µM (highest dose often 46.1 µM), hits mostly activators; 210,000 tested, 2.8% active; AID 1458; note: nearly all actives have a fitted effect of over 55% in size
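HEK293 cells carry an SMN2 […]–luciferase reporter in which exon 7 inclusion puts luciferase in frame. Cells were plated 10-12 h before compound addition, then incubated 30-36 h at 37C. ONE-Glo luminescence was read; sodium butyrate at 4.5 mM final served as control.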
ELG1 genotoxic: induces genotoxicity in HEK293T cells with luciferase-tagged ELG1; HEK293T ELG1-luciferase reporter, luminescence, 16 h; AID 504466; Potency, µM (doses to about 46 µM), hits mostly activators; 330,000 tested, 1.3% active; note: nearly all actives have a fitted effect of over 60% in size
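HEK293T cells expressing luciferase-tagged ELG1 were treated with compound or DMSO for 16 hr at 37°C. Luciferase activity was then read after 30 min with ONE-Glo at room temperature; rising signal flags genetic stress.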
A number is an active result; 0 = inactive; ? = inconclusive; - = no result given; [ ] = another dose, or the depositor's remark. Only some compounds are listed: those with a hit (about 7.5% of all), similar ones and a draw of the others. Calls come from the whole dose curve; as a rule, active = well fitted curve in the direction sought with a large enough effect; inconclusive = small, poorly fitted or top-dose-only effect, or another doubt; inactive = no such curve, though single readings can be large; an effect the other way counts as inactive or inconclusive.

SMILES	FLuc counter	Luc counter	NPC1 promoter act	Rab9 promoter act	SMN2 splice up	ELG1 genotoxic
O=C1CC(Cc2ccccc2)C(=O)N1c1ncccn1 (centres undefined)	15µM	0	2.2µM	?	-	15µM
COc1ccc2nc(Nc3nc(C)c(C(C)=O)s3)sc2c1	4.8µM	0	2.8µM	2.5µM	0	?
Cc1ccc(SCc2nc(-c3cccnc3)no2)cc1	0[2.3 µM]	0	0	0	0	0
CN(Cc1ccccc1)C(=O)c1[nH]cnc1C(=O)Nc1cccc(Cl)c1	0	-	0	0	-	0
COc1cccc(OC)c1C(=O)Nc1cccc2c1CCCC2	0	-	0	0	-	0
COc1ccccc1C(=O)Nc1ccc2c(c1)CCCN2C(=O)c1ccccc1	9.5µM	-	0	0	-	0
Cc1ccc(N2CCN(c3ccc(NC(=O)CCC(=O)O)cc3)CC2)cc1	0	0	0	0	0	0
Cc1ccc(-c2cn3cccc(C)c3n2)cc1	1.1µM	?	4µM	1.4µM	-	?
COc1ccc(C(=O)NC2CCCCC2)cc1OC1CCN(C(C)C)CC1	0	-	0	0	-	0
Cc1ccc(NC(=O)c2ccc(CNc3c(N4CCOCC4)c(=O)c3=O)cc2)cc1	15.1µM	0	0	0	0	0
Cc1ccc(NC(=O)c2cnn(-c3ccccc3)c2C)cc1C	0.338µM	-	0.398µM	0.631µM	-	?
Cc1cc(/C=C2\SC(=S)NC2=O)c(C)n1-c1cccc(O)c1	1.1µM	-	2.5µM	1.6µM	-	?
O=C(COC(=O)C12CC3CC(CC(O)(C3)C1)C2)NCCc1ccc(Cl)cc1	0	0	0	0	0	0
COc1ccccc1CNC(=O)CSc1ccccc1	?	0	?	3.2µM	?	?
CCc1ccc(NC(=O)c2ccc3c(O)c(S(=O)(=O)c4ccc(Cl)cc4)c(=O)[nH]c3c2)cc1	7.6µM	-	-	-	-	-
C/C(=N\OCC(=O)Nc1ccc2c(c1)OCCO2)c1ccc2c(c1)OCCO2	19µM	-	0	0	-	0
COc1ccc(NC(=O)c2ccc3c(c2)OCCO3)cc1OC	2.7µM	-	1.4µM	2.2µM	-	5.6µM
CN(C(=O)Cn1nc(Cc2cccnc2)c2ccccc2c1=O)c1cccc(C(F)(F)F)c1	0	-	-	-	0	-
CC1(C)CC(=O)C2=C(C1)OC(N)=C([N+](=O)[O-])C2c1cccs1 (centres undefined)	0	0	0	0	0	0
COc1cc(C(=O)Nc2ccc(-c3nc4ccccc4o3)c(O)c2)cc(OC)c1OC	0	-	-	-	0	-
COc1ccc2oc(=N)c(C(=O)Nc3ccc(Cl)cc3)cc2c1	0	-	?	0	-	0
CC(/C=C/c1ccc(N(C)C)cc1)=N\N=C1\NC(=O)CC(C(=O)Nc2ccccc2)S1 (centres undefined)	2.39µM	0	?	?	15.8µM	0
CCN(CC)CC(C)CNC(=O)c1cc(-c2ccc(Br)s2)nc2ccccc12 (centres undefined)	0	-	-	-	0	-
O=C(NCCCN1CCOCC1)c1sc2cc([N+](=O)[O-])ccc2c1Cl	?	0	0	0	0	0
Cc1ccc(C(=O)O)cc1-c1ccc(/C=C2\SC(=O)N(CC(=O)Nc3ccccc3)C2=O)o1	?	0	0	0	0	0
SMILES	FLuc counter	Luc counter	NPC1 promoter act	Rab9 promoter act	SMN2 splice up	ELG1 genotoxic
CS(=O)(=O)c1ccc(Cl)c(NC(=O)CN2C(=O)C3CCCCC3C2=O)c1 (centres undefined)	0	-	0	0	-	0
Cc1ccc(/C=C/C(=O)Nc2ccc(S(N)(=O)=O)cc2)o1	?	0	0	0	0	0
CS(=O)(=O)c1ncc(Cl)c(C(=O)Nc2ccc(N3CCOCC3)cc2)n1	12µM	0	0	0	0	?
O=C(COC(=O)c1ccco1)NCCNC(=O)COC(=O)c1ccco1	0	-	0	0	-	0
Cc1ccc(C)c(NC(=O)n2ncc3cc(Cl)ccc32)c1	0	-	-	-	-	-
Cc1cnc(C(=O)Nc2cc(F)ccc2C)cn1	0	0	0	0	0	0
Cc1c(NCc2nc3ccccc3[nH]2)c(=O)n(-c2ccccc2)n1C	15µM	0	0	0	0	0
CC(C)(C)OC(=O)NCCCC1=CC2=CC(=O)C(C)(OC(=O)c3cnc4ccccc4n3)C(=O)C2=CO1 (centres undefined)	-	0	-	-	0	-
Cc1ccc(-c2nc3ccccc3s2)cc1NC(=O)c1ccc2c(c1)OCO2	4.78µM	0	0	0	0	0
CCOc1ccc(NC(=O)CN(C)C(=O)c2c(C)nn(-c3ccccc3)c2Cl)cc1OCC	0	-	0	0	-	0
O=S(=O)(NCC1CCCO1)c1ccc(-c2ccc(Cl)cc2)cc1 (centres undefined)	0	0	0	0	0	0
COc1ccc(CCNC(=O)c2ccc3ccccc3n2)cc1	?	-	0	0	-	18.3µM
COC(=O)c1cnn(-c2nc(-c3ccccc3)cs2)c1N	2.69µM	-	?	?	-	?
CCCOC1CCCN(C(=O)c2cc(COc3ccc(F)c(F)c3)on2)C1 (centres undefined)	21µM	-	2.8µM	2.8µM	-	?
Cn1cccc1C(=O)NC(=O)COC(=O)C12CC3CC(CC(O)(C3)C1)C2	6µM	0	0	0	0	9.2µM
COCCN(C(=O)CSc1nnc(-c2cccc(F)c2)n1N)c1c(N)n(Cc2ccccc2)c(=O)[nH]c1=O	0	-	0	0	-	0
C/C(=N\NC(=O)c1cc(O)ccc1O)c1cccc(NC(=O)c2ccc(Cl)cc2)c1	1.07µM	-	?	0	-	0
CC1(N)CCC(C(C)(C)N)CC1 (centres undefined)	-	-	-	-	0	-
O=[N+]([O-])c1ccc(-c2nc(-c3ccncc3)no2)cc1	?	-	?	?	-	0
COc1ccc(CCNC(=O)c2c(C)oc3nc(C)nc(N4CCOCC4)c23)cc1OC	0	-	-	-	-	-
CCOC(=O)Cc1csc(NC(=O)Nc2cccs2)n1	21.3µM	-	?	0	-	0
COc1cc(NC(=O)CN2Cc3ccccc3C2=O)cc(OC)c1OC	0	-	-	-	-	-
CCC(CO)N=CC1=C(O)CC(c2ccccc2)CC1=O (centres undefined)	0	-	0	0	-	0
CCCc1c(C(=O)N/N=C/c2sccc2C)nnn1-c1nonc1N	0	-	0	0	-	0
O=C(Cc1ccc(Cl)cc1Cl)NCc1cccnc1	0	-	0	0	-	0
SMILES	FLuc counter	Luc counter	NPC1 promoter act	Rab9 promoter act	SMN2 splice up	ELG1 genotoxic
CCOC(=O)c1sc(NC(=O)c2cccnc2)c(C#N)c1C	12µM	0	0	0	0	0
COc1ccc(-c2[nH]c(-c3cccc(OC)c3)nc2SCC(=O)Nc2ccc3c(c2)OCO3)cc1	0	-	-	-	0	-
Cc1c(Cl)ccc2sc(NC(=O)c3ccco3)nc12	5.4µM	-	2.8µM	4µM	-	?
O=C(N/N=C/c1ccc(-c2ccccc2[N+](=O)[O-])o1)c1cccnc1	?	0	0	0	0	0
Cc1nnc(SC(C)C(=O)Nc2ccc3c(c2)OCCO3)s1 (centres undefined)	?	0	0	0	0	0
Nc1nn(-c2ccccc2)c2ccc([N+](=O)[O-])cc12	17µM	-	0	0	-	0
COc1ccccc1/C=C/C=N/NC(=O)c1ccccn1	8.49µM	0	2µM	1.12µM	11.2µM	0
